Results from PubChem BioAssay AID1851 (National Center for Advancing Translational Sciences (NCATS), 2009).
“And” between values parts separate entries of the source, which are not always exact repeats. Equal entries are not always repeated. About 4,000 (25%) of roughly 16,000 compounds were called active. Not shown: some 26% with an inconclusive outcome. The list is a sample of the results. A number with no mark means an inactive call. Calls come from the whole dose curve; as a rule, active = well fitted curve in the direction sought with a large enough effect; inconclusive = small, poorly fitted or top-dose-only effect, or effect the other way; inactive = no such curve, though single readings can be large or run the other way.
% is set by controls: 0 for no effect and ±100 for the full control effect.

The compounds below were run against Cytochrome P450 2C9 (Homo sapiens) (UniProt P11712) (assay: Cytochrome panel assay with activity outcomes). Details: recombinant CYP, pro-luciferin dealkylation, luminescence, p450-cyp2c9; series mostly up to 57.1 µM; activity, negative = inhibition: at the top concentration.
Sequence of Cytochrome P450 2C9 (Homo sapiens) (P11712 whole entry, looked up): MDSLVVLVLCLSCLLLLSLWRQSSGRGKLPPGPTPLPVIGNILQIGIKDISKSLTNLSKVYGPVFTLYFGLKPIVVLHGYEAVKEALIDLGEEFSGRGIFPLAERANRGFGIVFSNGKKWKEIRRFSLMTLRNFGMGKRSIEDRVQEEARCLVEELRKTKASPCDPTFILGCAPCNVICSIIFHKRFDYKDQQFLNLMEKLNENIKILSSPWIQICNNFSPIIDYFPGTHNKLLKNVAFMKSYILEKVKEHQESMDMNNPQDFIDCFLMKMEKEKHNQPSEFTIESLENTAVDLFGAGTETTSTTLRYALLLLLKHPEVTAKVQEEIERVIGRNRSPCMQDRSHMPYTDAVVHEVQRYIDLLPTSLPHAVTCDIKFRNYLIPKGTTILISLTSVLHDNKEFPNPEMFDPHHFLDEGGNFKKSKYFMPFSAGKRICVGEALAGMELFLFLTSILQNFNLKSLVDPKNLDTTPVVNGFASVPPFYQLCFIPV
With `COc1ccc(-c2nc3cnc(OC)nc3n(C)c2=O)cc1` the “activity, negative = inhibition” value was 0.455%. With `Cc1cc(C)cc(N(CC(=O)NCCSc2ccccn2)S(=O)(=O)c2ccccc2)c1` the AC50 was 0.282 µM (active). `NC(=Nc1ccccc1)NC(=O)c1nc(Cl)c(N)nc1N` was tested, and the “activity, negative = inhibition” value was -6.89%. `Cc1ccnc(NS(=O)(=O)c2ccc(N=[N+]=[N-])cc2)n1` showed an activity, negative = inhibition of -7.68% [at 11.4 µM]. For `N/N=C1/CC(=O)NC(=O)N1`, the activity, negative = inhibition was 28.1% [at 11.4 µM]. `CCCc1ccc(Oc2cc(C)nc(N3CCOCC3)n2)cc1` was tested, and the AC50 was 25.1 µM (active). `COC(=O)c1cc(=O)[nH]c(=O)[nH]1` showed an activity, negative = inhibition of 3.6% [at 11.4 µM]. For `O=C1C=C(NCCc2cc(Br)c(O)c(Br)c2)C(=O)c2ncccc21`, the AC50 was 1.58 µM (active). In the case of `CC1(C)Oc2ccc(C#N)cc2[C@H](N2CCCC2=O)[C@H]1O`, the “activity, negative = inhibition” value was 0.847%. In the case of `COC(=O)c1sc2ncccc2c1OCc1c(Cl)cccc1Cl`, the AC50 was 1.78 µM (active). `Cc1nn(-c2nc3ccccc3[nH]2)c(N)c1-c1ccc(Cl)cc1` was tested, and the AC50 was 3.98 µM (active). `CC(C)NC(=O)c1ccc2c(=O)n(Cc3ccco3)c(=S)[nH]c2c1` was tested, and the “activity, negative = inhibition” value was -9.15%. For `CN1CCN(c2ncc3nc(-c4ccc(Cl)cc4)c(=O)n(C4CC4)c3n2)CC1`, the “activity, negative = inhibition” value was 1.45%. `NC(=O)c1cccc(N)c1` was tested, and the AC50 was 12.6 µM (active). `CN(C)c1ccc(-c2cncnc2Nc2ccccc2)cc1` was tested, and the “activity, negative = inhibition” value was -6.76% [at 2.29 µM]. In the case of `COc1ccc2[nH]cc(C=O)c2c1`, the “activity, negative = inhibition” value was 5.79%. With `Cc1cnc(CNc2cc(-c3ccoc3)ncn2)cn1` the activity, negative = inhibition was 10.6% [at 2.29 µM]. With `CCC/C=C(\CCC)C(NS(=O)(=O)c1ccc(C(F)(F)F)cc1)c1ccc(C(=O)OC)cc1` (centres undefined) the AC50 was 3.16 µM (active). `N#CCCn1c(=O)c(CCc2ccccc2)nc2cnc(Oc3cccc(Cl)c3)nc21` was tested, and the AC50 was 3.16 µM (active). In the case of `C/C(CCN1CCc2nc(-c3ccccc3)c(-c3ccccc3)cc2C1)=N\OC[C@@H](O)[C@@H]1O[C@@H]2OC(C)(C)O[C@@H]2[C@H]1O`, the activity, negative = inhibition was -8.77% [at 11.4 µM]. `Cc1[nH]c2ccccc2c1C(c1ccccn1)N1CCC(C)CC1` (centres undefined) was tested, and the “activity, negative = inhibition” value was -1.22%. In the case of `Cn1c(=O)c(-c2ccc(F)cc2)nc2cnc(Oc3ccccc3)nc21`, the “activity, negative = inhibition” value was 13.7%. For `Cc1cccc(NC(=O)CSc2nc3nc(C)cc(C)c3c(=O)[nH]2)c1`, the AC50 was 7.94 µM (active). With `O=C(Nc1ccc(Br)cc1)c1ccc(CSC2=NCCS2)cc1` the AC50 was 7.08 µM (active). `CCc1cc2c(nc1CC)CCN(CC/C(C)=N/O[C@@H](C)c1cn([C@H](CO)Cc3ccccc3)nn1)C2` was tested, and the activity, negative = inhibition was 1.31% [at 11.4 µM] and -5.84% [at 11.4 µM]. In the case of `CC[C@H]1C2=C3C(CC[C@H]4C(OCc5ccc(F)cc5C(F)(F)F)OC[C@](C)([C@@H]34)N(C(=O)OC(C)(C)C)C2)C(COC)C1COC` (some centres undefined), the “activity, negative = inhibition” value was 5.81%. With `CC(=O)NS(=O)(=O)c1ccc(NC(=S)NC(=O)C(C)(C)C)cc1` the “activity, negative = inhibition” value was -2.25%. In the case of `Fc1cccc(C2NC(=S)NC3=C2N2CCC3CC2)c1` (centres undefined), the “activity, negative = inhibition” value was -27.1%. In the case of `c1ccc(CCCNc2nnnc3ccccc23)cc1`, the activity, negative = inhibition was -19.1% [at 11.4 µM]. In the case of `CCN1CCN(c2nc(-c3ccccn3)nc3ccccc23)CC1`, the “activity, negative = inhibition” value was -23.3%. `O=C(c1ccco1)N1CCC2(CCN(Cc3ccccc3)CC2)CC1` was tested, and the “activity, negative = inhibition” value was 6.93%. `O=C(NC1CCCCC1)C1CC=CCC1C(=O)OCC(Cl)=C(Cl)Cl` (centres undefined) was tested, and the AC50 was 1.41 µM (active). With `C[C@@H](C(=O)Nc1ccc2ccccc2c1)[C@H]1C[C@]1(C)[C@H](NC(=O)c1cnccn1)c1ccccc1` the AC50 was 5.01 µM (active). `COc1ccc(C(C(=O)NC2CCCC2)N(Cc2ccc(F)cc2)C(=O)c2ccn[nH]2)cc1OC` (centres undefined) was tested, and the “activity, negative = inhibition” value was -29.6%. In the case of `N=c1nc(N)nc(N)n1-c1ccc(S(N)(=O)=O)cc1`, the activity, negative = inhibition was -1.26% [at 11.4 µM]. `CN1CCN(c2ncncc2-c2ccccc2C(F)(F)F)CC1` gave an activity, negative = inhibition of 10.5% [at 2.29 µM]. `O=C1C2[C@@H](c3ccccc3)N[C@@H](c3ccccc3)C1[C@H](c1ccccc1)N[C@H]2c1ccccc1` showed an activity, negative = inhibition of -3.9% [at 11.4 µM]. `Cc1cnc(CNc2ccnc(-c3c(C)noc3C)n2)cn1` gave an activity, negative = inhibition of 19.4% [at 2.29 µM]. For `C=CCSc1nnc2c(n1)OC(c1c(C)[nH]n(-c3ccccc3)c1=O)Nc1ccccc1-2` (centres undefined), the AC50 was 0.447 µM (active). `CN(C)CN1C(=O)S/C(=C2/C(=O)N(CN(C)C)c3ccccc32)C1=O` gave an activity, negative = inhibition of -9.33% [at 11.4 µM]. With `Cc1ccsc1/C=C1/SC(=O)N(CC(=O)N2CCOCC2)C1=O` the “activity, negative = inhibition” value was 27.3%. `O=C(O)[C@H]1CCCNC1` was tested, and the “activity, negative = inhibition” value was -3.69%. Work on `CN(Cc1ccco1)c1ncnc2ccc(-c3ccccc3C#N)cc12` yielded an activity, negative = inhibition of -18.9% [at 2.29 µM]. For `COc1ccc(-c2nn(-c3ccccc3)cc2/C=N/NC(=O)c2ccc3c(c2)OCO3)cc1`, the AC50 was 3.16 µM (active).
